# Most compounds without a hit are left out; they make up all but 7% or so of the library.
# ADAM10 inh: inhibits human ADAM10; O14672; recombinant ADAM10, EDANS/DABCYL FRET peptide cleavage, 3 h; inhibition, % at 7 µM; 0.62% of 370,000 active; AID 720582;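 active = inhibition above a per-campaign cutoff equal to the mean of compounds falling between control-based bounds plus 3 SD, cut at about 20% in these data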;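 note: 0% = DMSO wells while the 100% control is not disclosed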
# AHR act: activates the human aryl hydrocarbon receptor. 2.5% of 320,000 active. activation, % at 5 µM. AID 2796. AHR-responsive luciferase reporter cells, luminescence. P35869; in the data active = activation above about 47%;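 note: 0% = vehicle wells and 100% = reference agonist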
# rCAG binder: r(CAG) repeat RNA binding | inhibition, % at 3 µM | TO-PRO-1 dye displacement fluorescence | 1.3% of 370,000 active;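 active = inhibition above the plate cutoff, the mean of all test compounds on that plate plus 3 SD, cut at about 35% in these data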;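 note: 0% = DMSO alone and 100% = 100 µM mitoxantrone as full dye displacement; higher means more dye released from RNA so lower well fluorescence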
# NR3A LBD binder: modulates the human NR3A ligand-binding domain | NR3A LBD differential scanning fluorimetry, Tm shift; 0% = protein alone, 100% = glycine-bound protein | Tm shift relative to glycine control, % at 25 µM | 2.5% of 340,000 active;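 active = melting temperature shift of at least 10% of the positive control shift, at one fixed dose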
# proKLK7 act: activators of human kallikrein-7 zymogen; P49862; purified proKLK7, EDANS-DABCYL substrate fluorescence; 100% is mature enzyme control, 0% vehicle; activation, % at 7 µM; 0.9% of 370,000 active;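 active = activation above the mean of all tested compounds plus 3 SD, computed per campaign excluding outliers beyond control limits, cut at about 13% in these data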
# Target sequence (P49862 whole entry, looked up): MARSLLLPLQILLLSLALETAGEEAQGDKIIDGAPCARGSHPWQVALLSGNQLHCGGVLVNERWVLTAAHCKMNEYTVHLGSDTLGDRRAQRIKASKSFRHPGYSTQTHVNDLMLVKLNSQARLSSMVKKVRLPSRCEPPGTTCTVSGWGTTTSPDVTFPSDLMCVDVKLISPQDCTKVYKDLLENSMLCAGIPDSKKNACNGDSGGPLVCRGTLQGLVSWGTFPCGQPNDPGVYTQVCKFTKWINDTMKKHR
# ADAM17 inh: inhibits human ADAM17. P78536. recombinant ADAM17, EDANS/DABCYL FRET peptide cleavage. inhibition, % at 6.95 µM. 0.83% of 370,000 active;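 active = inhibition above the mean of compounds lying between control limits plus 3 SD, set per campaign, cut at about 8.5% in these data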;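 note: 0% = DMSO-only wells as the low control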
# proKLK7 act conf: confirmation of human kallikrein-7 zymogen activators | 68% of 3,200 active | activation, % at 7 µM | shares compounds with proKLK7 act | purified proKLK7, EDANS-DABCYL substrate fluorescence; scaled: vehicle 0, mature enzyme 100;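 active = activation, as change over the incubation, above the mean of all tested compounds plus 3 SD, cut at about 13% in these data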
# EDANS-DABCYL int: optically interferes with EDANS-DABCYL signal, flagging KLK7 hits; shares compounds with proKLK7 act; 80% of 3,200 active; EDANS-DABCYL substrate fluorescence interference, no enzyme, 4 h; solvent 0%, active enzyme control 100%; activation, % at 7 µM;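 active = activation above the all-compound mean plus 3 SD, ignoring values outside control-based bounds, cut at about 4.8% in these data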;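 note: value is the 4 h activation minus the activation read at time zero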
# The depositor's hits bear a star; i = inactive; . = no result shown.
SMILES,ADAM10 inh,AHR act,rCAG binder,NR3A LBD binder,proKLK7 act,ADAM17 inh,proKLK7 act conf,EDANS-DABCYL int
Cc1ccc(/C=C2\Oc3c(ccc(O)c3CN3CCN(C)CC3)C2=O)cc1,-157,1,-10,-1,58*,-64,31*,25*
Cc1cc(OC(C)C(=O)NCC2CCC(C(=O)O)CC2)c2c(C)cc(=O)oc2c1 (stereo not given),i,-1,-2,-3,13*,-163,12,12*
COC(=O)C1CN(Cc2ccccc2)CCS(=O)(=O)N1Cc1cccc(Cl)c1 (stereo not given),7,.,-1,.,-1,0,.,.
COc1cc(C(=O)Nc2cc(-c3cn4cccnc4n3)ccc2C)cc(OC)c1OC,i,3,2,-1,47*,i,-12,-20
CCN(CC)C(=O)[C@H]1C[C@H](CC(=O)NCCN2CCOCC2)C(=O)N2CCc3c([nH]c4cc(-c5ccco5)ccc34)[C@]12C,i,.,10,1,120*,-190,148*,194*
COc1ccc(C2Nc3ccccc3C(=O)N2NS(=O)(=O)c2ccc(C)cc2)cc1OC (stereo not given),i,14,3,0,31*,-210,8,7.1*
C=CCn1c(COc2ccc(C)cc2)nnc1SCC(=O)Nc1ccc(Oc2ccccc2)cc1,1,.,6,.,1,5,.,.
Cc1cccc(NC(=O)C2CCCN(c3nc(C)cc(C)n3)C2)c1 (stereo not given),.,7,.,0,.,.,.,.
O=c1cc(C(F)(F)F)c2sc(N3CCCCC3)nc2[nH]1,i,15,5,2,38*,-370,2,10*
COc1cccc(C(=O)NCCS(=O)(=O)NCCCc2ccccc2)c1,0,0,-6,-3,0,-6,.,.
CC(=O)Oc1cc2oc(=O)cc(C)c2cc1Cl,i,-2,-4,-2,82*,i,368*,377*
c1cnc2nc(CSc3ncn[nH]3)cn2c1,i,0,-1,1,48*,-261,8,11*
CN1CCN(c2ccc(S(=O)(=O)N3CCOCC3)cc2)CC1,-1,-2,-3,0,1,-3,.,.
O=C(N[C@@H]1C[C@@H]2O[C@@H](CO)CC[C@@H]2O[C@@H]1CCc1ccc(-c2cccnc2)cc1)c1cccc(F)c1,1,.,4,.,0,-4,.,.
CCOC(=O)C(=NC(C)CC)NNc1cccc(C(F)(F)F)c1 (stereo not given),-5,2,-6,-6,17*,-1,22*,26*
O=C(OCC(=O)N1CCN(C(=O)c2ccco2)CC1)c1ccccc1NCCO,i,4,0,-2,22*,i,31*,31*
CN(C)[C@@H]1CCN(c2ccc3c(c2)OCCCN(C2CC2)S3(=O)=O)C1,-8,.,2,.,-1,-6,.,.
CC(OC(=O)c1ccccc1NCCO)C(=O)NC1CCCCC1C (stereo not given),i,0,-3,-1,21*,-427,19*,21*
CC(C)(C)OC(=O)N1CCC[C@@H]1CO,.,-1,.,-2,.,.,.,.
O=C(COC(=O)c1cc(Br)ccc1O)NNC(=O)c1ccc(Cl)cc1,-3,1,7,0,17*,-7,20*,19*
CCCCNC(=O)N1CCC(c2nc3ccc(Cl)cc3[nH]2)CC1,-2,.,2,.,0,1,.,.
COc1ccccc1C(=O)N1CCC(Oc2cccnc2)CC1,13,.,0,.,0,1,.,.
CC(=O)Oc1ccc2c(=O)c(N3C(=O)c4ccccc4C3=O)c(C)oc2c1C,-23,-1,-6,-2,27*,-9,34*,31*
C=CCNC(=S)NNC(=O)c1cccn(Cc2ccc(Cl)c(Cl)c2)c1=O,-436,17,8,-11,22*,-56,33*,36*
CC(Oc1ccc2cc(-c3ccccc3)c(=O)oc2c1)C(=O)NCC1CCC(C(=O)O)CC1 (stereo not given),i,0,7,-1,64*,i,65*,77*
CCCCNC(=O)C1(C)CCN1C(=O)c1cccnc1Oc1ccccc1 (stereo not given),-18,.,-1,.,0,-4,.,.

# Screening data as filed in PubChem BioAssay.
